# Data as given in PubChem BioAssay AID540256 (National Center for Advancing Translational Sciences (NCATS), 2011).
# Among all 300,000 compounds or so, about 3,700 (1.2%) were called active. Entries that show only a call come without a potency. Inconclusive results (about 20%) are left out. The sample holds actives, similar compounds and a random draw of the others, so the mix is not that of the screen. The call rests on the fitted dose curve; tested in HEK293 cells.
# Assay: qHTS for Inhibitors of binding or entry into cells for Lassa Virus; further: nearly all actives have a fitted effect of over 50% in size
# Conditions: Lassa virus pseudotype entry inhibition, cell reporter; series mostly up to 37.9 µM
# Potency means the concentration at half of the fitted maximal effect.
row,SMILES,Potency
1,N#CCc1c[nH]c2ccc([N+](=O)[O-])cc12,inactive
2,O=C(NC(=O)c1ccccc1)NC(=O)c1ccccc1,inactive
3,CCN1CCC2(CC1)N=C(c1ccc(F)cc1)C(=S)N2C(=O)c1ccc(C)cc1,8.91 µM (active)
4,O=C(Nc1ccccc1)c1ccc2c(c1)OCCCO2,3.16 µM (active)
5,CCN(CC)S(=O)(=O)c1ccc2c(c1)c(=O)c(C(=O)N1CCN(c3cccc(Cl)c3)CC1)cn2C,inactive
6,Cc1cc(C)c(S(=O)(=O)NCC(c2ccc3c(c2)OCO3)N2CCOCC2)c(C)c1 (centres undefined),inactive
7,O=C(Nc1ccc(-c2nc3cc(NC(=O)c4ccccc4Cl)ccc3o2)cc1)c1ccccc1Cl,inactive
8,O=C(COC(=O)c1ccc(F)cc1)Nc1nc2ccc([N+](=O)[O-])cc2s1,inactive
9,COc1cc(C(=O)Nn2c(CC(C)C)nc3ccccc3c2=O)cc(OC)c1OC,inactive
10,Cc1ccccc1-n1c(SCC(=O)NCc2cccs2)nnc1-c1ccncc1,inactive
11,COc1cccc(NC(=O)c2ccc3c(SCC(=O)O)c4c(nc3c2)CCCC4)c1,inactive
12,O=C(CN1C(=O)c2ccccc2S1(=O)=O)NC1CCCCC1,inactive
13,CC(C)(C)C(=O)COC(=O)c1cc(S(=O)(=O)N2CCCCC2)ccc1N1CCOCC1,inactive
14,Cn1cc(/C=C/c2nc3ccccc3c(=O)n2-c2cccc([N+](=O)[O-])c2)c2ccccc21,inactive
15,C=CCN1C(=O)N(Cc2ccccc2)c2ccccc2S1(=O)=O,inactive
16,O=C(Cc1ccccc1)Nc1cccc(NC(=O)c2ccccc2)c1,inactive
17,O=C(Nc1cccc(C(=O)NC2CC2)c1)c1ccc(F)c(S(=O)(=O)N2CCOCC2)c1,inactive
18,Cc1cc(C(=O)Cn2cnc3cc([N+](=O)[O-])ccc3c2=O)c(C)n1CC1CCCO1 (centres undefined),inactive
19,COc1ccc2oc(C(=O)N(CC(C)C)C3CCS(=O)(=O)C3)c(C)c2c1 (centres undefined),inactive
20,Fc1ccc(N2CCN(Cc3ccc4c(c3)OCO4)CC2)cc1,inactive
21,CCOc1ccc(NC(=O)c2cn(C3CCCCC3)c(=O)c3c2c2ccccc2n3C)cc1,inactive
22,COc1ccccc1-c1c(C)nn2c(C)c(C(C)=O)cnc12,inactive
23,CC(CC(=O)N1CCN(c2ccccc2)CC1)S(=O)(=O)c1ccc2c(c1)NC(=O)CS2 (centres undefined),inactive
24,Cc1ccc(Nc2nnc(SCc3ccccc3)s2)cc1,inactive
25,Nc1c(-c2ccccc2)nnn1Cc1ccccc1,inactive
26,Cc1ccc(NC(=S)N(CCN(C)C)Cc2cccs2)cc1C,6.31 µM (active)

row,SMILES,Potency
1,O=C(Nc1ccccc1F)c1cc(S(=O)(=O)N2CCCCC2)cs1,20.6 µM (active)
2,CN(C)CCNC(=O)c1[nH]nc2c1CCc1ccccc1-2,inactive
3,S=C(Nc1ccccc1)Nc1ccc2ccccc2c1,inactive
4,O=C(COC(=O)c1cnccn1)Nc1ccc(Cl)cc1C(F)(F)F,inactive
5,COC(=O)Cc1nc2c(N)nc(N)nc2[nH]c1=O,inactive
6,OC(COc1ccc2ccccc2c1)Cn1cncn1 (centres undefined),inactive
7,O=C(CSc1nnnn1C1CCCC1)N1CCCCC1,inactive
8,O=C1NC(=O)C(CCc2ccccc2)(c2ccccc2)N1 (centres undefined),inactive
9,COc1ccc(Cl)cc1NC(=O)NCC1CCN(Cc2ccccc2F)CC1,inactive
10,Cc1sc2ncnc(N3CCC(C(=O)NNC(=O)c4ccc(F)cc4)CC3)c2c1C,inactive
11,COc1cccc(/C=N/NC(=O)c2[nH]nc3c2CCc2ccccc2-3)c1O,12.6 µM (active)
12,COC(=O)CN(C(=S)Nc1ccc(Cl)cc1)C1CC(=O)N(c2ccc(OC)cc2)C1=O (centres undefined),inactive
13,Cc1cccc(N=C2NN=C(c3c[nH]c4ccccc34)CS2)c1,14.6 µM (active)
14,CCOc1ccc(NC(=O)CN(Cc2ccccc2)S(=O)(=O)c2ccc(Cl)cc2)cc1,inactive
15,CCOc1cc(N2CCOCC2)c(OCC)cc1NC(=O)COc1cccc2cccnc12,6.31 µM (active)
16,CN(C)C(CNC(=O)c1cc2ccccc2o1)c1ccccc1 (centres undefined),inactive
17,O=C(NCCN1CCN(Cc2ccccc2)CC1)c1cc2c(=O)[nH]c3ccccc3c2s1,inactive
18,CCc1ccc(C(=O)C(C)OC(=O)CN2C(=O)NC3(CCCC3)C2=O)cc1 (centres undefined),inactive
19,C/C(=N\NC(=S)Nc1ccc(C)cc1)c1cc2ccccc2o1,6.51 µM (active)
20,COc1cc2c(cc1O)[C@H](Cc1ccc(Oc3cc(C[C@@H]4NCCc5cc(OC)c(O)cc54)ccc3O)cc1)NCC2,inactive
21,CCN(C(=O)COC(=O)c1ccccc1O)c1cccc2ccccc12,inactive
22,CC(=O)N/C(=C/c1ccc(Cl)cc1)C(=O)NCCc1c[nH]c2ccccc12,inactive
23,CCOC(=O)C1CCCN(C(=O)c2sc3nc(C)nc(N4CCOCC4)c3c2C)C1 (centres undefined),inactive
24,COc1cc(NC(=O)c2ccccc2NS(=O)(=O)c2ccc(Cl)s2)cc(OC)c1,11.2 µM (active)
25,C=CCn1c(C)cc(C2=NNC(=NCC)SC2)c1C,1.64 µM (active)
26,COc1ccc(CCNCc2c(-c3ccccc3)n(C)c3ccccc23)cc1,8.91 µM (active)

row,SMILES,Potency
1,CN(c1ccccc1)S(=O)(=O)c1cccc(NC(=O)Cc2c(F)cccc2Cl)c1,11.2 µM (active)
2,COc1ccc(CCNC(=O)C(Sc2ccccn2)c2ccccc2)cc1OC (centres undefined),inactive
3,O=C(NCC(c1ccco1)S(=O)(=O)c1cccs1)c1ccc(F)cc1 (centres undefined),inactive
4,Cc1onc(-c2ccccc2Cl)c1C(=O)OCc1nnc(-c2ccccc2)o1,inactive
5,CCOc1ccc(NC(=O)COC(=O)C2CCC(=O)N2)c([N+](=O)[O-])c1 (centres undefined),inactive
6,CCc1ccc2nc(N(CCCN(C)C)C(=O)c3ccc4c(c3)OCCO4)sc2c1,inactive
7,CCOC(=O)c1c(S(=O)(=O)Nc2cccc(Cl)c2)c(C)n(C)c1C,inactive
8,CN(CCc1ccccn1)C1CCCN(S(=O)(=O)c2ccccc2Cl)C1 (centres undefined),inactive
9,Cc1cc(C)c2nc(NC(=O)c3ccc4c(c3)OCO4)sc2c1,inactive
10,CC(C)(C)c1ccc(Oc2ccc(N)cc2)cc1,0.651 µM (active)
11,Cc1ccc(Br)c(NS(=O)(=O)c2cccc(C(=O)N3CCNC(=O)C3)c2)c1,inactive
12,COC(=O)c1ccc(OC(=O)c2cnccn2)cc1,inactive
13,COc1ccccc1N1CCN(c2nc(C)cc(=O)[nH]2)CC1,inactive
14,CCOc1ccc(-n2c(O)c(/C=N/Nc3nnc(C)c(=O)[nH]3)c3ccccc3c2=O)cc1,inactive
15,O=C(Cc1ccc(Br)cc1)N1CCN(c2ccccn2)CC1,inactive
16,Cc1cc(C(=O)CCl)c(C)n1CC1COc2ccccc2O1 (centres undefined),inactive
17,CCOc1ccc(CNC(=O)CCc2c(C)nn(-c3ccc(N4CCCCC4)nn3)c2C)cc1,inactive
18,c1ccc(C(=NNc2nc3ccccc3s2)c2ccccn2)cc1,12.6 µM (active)
19,Cc1cc(NC(=O)CCC(=O)N(CC(=O)NCC2CCCO2)c2ccccc2)no1 (centres undefined),inactive
20,Cc1ccc(N(CC(=O)NC2CCCCC2)C(=O)CCCC(=O)Nc2ccccn2)c(C)c1,inactive
21,COc1ccc(C(=O)Nc2ccccc2C(=O)N/N=C/c2ccccc2OC)cc1,inactive
22,CN(C)c1nc(NN)nc(Nc2ccc(F)cc2)n1,inactive
23,CC(=O)COc1ccc2c(-c3ccccc3)cc(=O)oc2c1,inactive
24,O=C(CCl)Nc1cccc(CP(=O)(c2ccccc2)c2ccccc2)c1,7.94 µM (active)
25,COc1cc(NC(=O)c2ccc(-c3csc(C)n3)cc2)c(OC)cc1Cl,inactive
26,O=c1c2c(nc3cc(-c4cccc(Cl)c4)[nH]n13)CCCC2,4.47 µM (active)

row,SMILES,Potency
1,CCN(CC)S(=O)(=O)c1ccc(N(C)CCc2ccc(OC)c(OC)c2)nc1,inactive
2,Cc1ccc(N(C(=O)c2sc(C)nc2C)C(C(=O)NC(C)(C)C)c2ccncc2)cc1 (centres undefined),inactive
3,COc1cc(Cl)c(C)cc1NC(=O)CN1CCCCCC1,inactive
4,Cc1ccc2oc(=O)c3cnn(CC(=O)N4CCN(c5cccc(Cl)c5)CC4)c3c2c1,inactive
5,Cc1cccc(N2CCN(C(=O)c3cc4c(=O)[nH]c5ccccc5c4n3C)CC2)c1C,inactive
6,CC/C(=C(/c1ccccc1)c1ccc(OCC[N+](C)(C)C)cc1)c1ccccc1,inactive
7,NC(=O)C1(Nc2ccc(-c3ccccc3)cc2)CCCC1,inactive
8,COc1cc2c(cc1OC)CN(C(C)C(=O)Nc1cccc(S(=O)(=O)N3CCOCC3)c1)CC2 (centres undefined),inactive
9,Cc1ccccc1CCNC(=O)C1CCC(=O)N(Cc2ccc(Cl)cc2)C1 (centres undefined),inactive
10,CCOc1ccc(C(=O)CCC(=O)NC2=NCCS2)cc1,inactive
11,COc1cc(/C=C/C2=CC(C)(C)NC(=S)N2)cc(OC)c1OC,inactive
12,CCOc1ccc(/C=C(/C#N)c2nnc(N3CCOCC3)n2-c2ccccc2)cc1OC,inactive
13,CCn1c(/C=C/c2ccc([N+](=O)[O-])o2)nc2ccccc2c1=O,3.66 µM (active)
14,Cc1nnc(SCC(=O)N2CCc3ccccc3C2)s1,inactive
15,COC(=O)Nc1nc2ccc(Oc3ccc(NC(=O)Nc4cccc(Cl)c4)cc3)cc2[nH]1,6.28 µM (active)
16,O=[N+]([O-])c1cc(Br)c(O)c(/C=N/Nc2nc3ccccc3s2)c1,inactive
17,CCC(C(=O)Nc1cc(OC)ccc1OC)n1c(=O)c(C(F)(F)F)nc2ccccc21 (centres undefined),inactive
18,CCOC(=O)CN(Cc1ccc(OC)c(OC)c1)S(=O)(=O)c1ccc(OC)cc1,inactive
19,CC(=O)CSc1nc(CCc2ccccc2)c(C#N)c(=O)[nH]1,inactive
20,CCCn1nc(C(=O)OCc2nc(N)nc(Nc3ccccc3C)n2)c2ccccc2c1=O,inactive
21,COc1cccc(/C(C)=N/Nc2ncc(Cl)cc2Cl)c1,inactive
22,O=C(CCCN1C(=O)/C(=C\c2ccccc2)SC1=S)Nc1ccccc1O,inactive
23,CCCC=Cc1ccc(CN2C(C(C)C)C(=O)N(Cc3cn(CC4CCCCC4)nn3)CCS2(=O)=O)cc1 (centres undefined),25 µM (active)
24,O=C(Nc1nc2ccccc2s1)c1ccc2c(c1)OCO2,2.51 µM (active)
25,COc1ccc2nc(Nc3nc(-c4ccncc4)cs3)sc2c1,inactive
26,CCN(CC)S(=O)(=O)c1ccc(N2CCOCC2)c(NC(=O)C2CSC3(C)CCC(=O)N23)c1 (centres undefined),inactive
